Assay results published in PubChem BioAssay (NCATS).
Results filed as inconclusive are left out. Calls of active or inactive are those of the source. Calls follow the shape of the dose curve; as a rule, active = well fitted curve in the direction sought with a large enough effect; inconclusive = small, poorly fitted or top-dose-only effect, or another doubt; inactive = no such curve, though single readings can be large; an effect the other way counts as inactive or inconclusive.

How the values were obtained:
[1] = Cellular Toxicity (caspase-3) Mesangial (AID 660); conditions: mesangial cells, normalized: DMSO 0%, 100 µM tamoxifen 100%; at 91.7 µM (top of the series)
Summary of the method: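 Human renal glomerular mesangial cells (1000/well) were treated with compounds for 16 h at 37 °C in complete medium, then caspase 3/7 activity was read by Caspase-Glo luminescence. Data were normalized to DMSO and 100 uM tamoxifen; AC50 from Hill fits.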

[2] = Cellular Toxicity (caspase-3) SK-N-SH (AID 661);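 also: 0% = DMSO basal and 100% = 10 µM staurosporine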
Summary of the method: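 SK-N-SH human neuroblastoma cells (1500/well) were treated with compounds for 16 hr at 37 °C in complete medium; caspase 3/7 activity was read by Caspase-Glo luminescence. AC50 came from Hill fits of data normalized to DMSO and 10 uM staurosporine.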

[3] = Cellular Toxicity (caspase-3) H-4-II-E (AID 663); conditions: H-4-II-E rat hepatoma, scaled: DMSO 0%, 100 µM tamoxifen 100%; at 92.2 µM (top of the series);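 also: cells exposed to compound for 16 hr before readout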
Summary of the method: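 Rat hepatoma H-4-II-E cells (1500/well) plated 5 hr, then exposed to compound titrations for 16 hr at 37 °C. Caspase-Glo 3/7 luminescence read after 20 min at RT; data normalized to DMSO and 100 uM tamoxifen, AC50 from Hill fits.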

[4] = Cellular Toxicity (caspase-3) Hek293 (AID 664); conditions: HEK293 caspase-3 activation, DMSO = 0%, 100 µM tamoxifen = 100%; at 92.2 µM (top of the series);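 also: cells exposed to compound for 16 h at 37 °C before readout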
Summary of the method: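 HEK293 cells were exposed to compounds in complete medium for 16 hr at 37 °C, then caspase-3/7 activity was read by Caspase-Glo 3/7 luminescence after 20 min at room temperature. Data normalized to DMSO and 100 uM tamoxifen; AC50 from Hill fits.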

[5] = Cellular Toxicity (caspase-3) N2a (AID 665);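 also: compound exposure lasted 16 h at 37 °C before readout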
Summary of the method: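 Mouse N2a neuroblastoma cells (1500/well) were treated with compounds for 16 h at 37 °C, then caspase-3/7 activity was read by Caspase-Glo luminescence after 1 h at room temperature. Data were normalized to DMSO and 10 uM staurosporine; AC50 from Hill fits.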

[6] = Cellular Toxicity (caspase-3) NIH 3T3 (AID 666);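 also: caspase signal read after 16 h compound exposure; 0% = DMSO basal and 100% = 100 µM tamoxifen stimulation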
Summary of the method: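 Mouse NIH 3T3 fibroblasts (1000 cells/well) were treated with compound for 16 hr at 37°C in complete medium; caspase-3/7 activity was read by Caspase-Glo luminescence. Normalized to DMSO and 100 uM tamoxifen; AC50 from Hill fits.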

[7] = Cellular Toxicity (caspase-3) Renal Proximal Tubule (AID 667); conditions: Potency: caspase-3 activation;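 also: cells exposed to compound for 16 hours at 37 °C before detection; 0% = DMSO basal and 100% = 10 µM staurosporine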
Summary of the method: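 Caspase 3/7 activation measured by luminescent aminoluciferin release in primary rat proximal tubule cells after 16 hr compound exposure at 37 °C. AC50 from Hill-fitted concentration-response, scaled between DMSO and 10 uM staurosporine.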

[8] = molecular target: Cytochrome P450 3A4 (Homo sapiens) (UniProt P08684); assay: qHTS Assay for Inhibitors and Substrates of Cytochrome P450 3A4 (AID 884); also: % is scaled to controls: 0 for no effect and ±100 for the full control effect; nearly all actives have a fitted effect of over 50% in size
Cytochrome P450 3A4 (Homo sapiens), sequence (P08684 whole entry, looked up): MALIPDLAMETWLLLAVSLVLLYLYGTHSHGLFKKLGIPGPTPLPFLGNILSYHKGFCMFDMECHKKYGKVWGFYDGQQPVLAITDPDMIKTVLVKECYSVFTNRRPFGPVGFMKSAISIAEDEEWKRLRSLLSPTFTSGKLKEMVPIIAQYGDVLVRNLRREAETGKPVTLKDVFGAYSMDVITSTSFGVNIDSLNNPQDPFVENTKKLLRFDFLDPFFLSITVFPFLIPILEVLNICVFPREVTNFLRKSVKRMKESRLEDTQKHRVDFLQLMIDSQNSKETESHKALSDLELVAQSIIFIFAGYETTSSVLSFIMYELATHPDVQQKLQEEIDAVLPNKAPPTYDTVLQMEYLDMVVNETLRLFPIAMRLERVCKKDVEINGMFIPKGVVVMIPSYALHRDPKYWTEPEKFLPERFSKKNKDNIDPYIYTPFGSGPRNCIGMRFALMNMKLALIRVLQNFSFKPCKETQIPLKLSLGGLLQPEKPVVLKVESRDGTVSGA
Summary of the method: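 20 nM human CYP3A4 with 25 uM Luciferin-PPXE (at KM) in 200 mM KPO4, preincubated 10 min with compound; NADPH regeneration started a 60 min RT reaction. Luciferin detected by luminescence, normalized to 57 uM ketoconazole as full inhibition.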

[9] = Cell Viability - LYMP2-001 (AID 921);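 also: 0% = DMSO only and full inhibition = tetraoctylammonium bromide control wells; nearly all actives have a fitted effect of over 70% in size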
Summary of the method: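 Cellular ATP loss read by luciferase luminescence after 24 h compound exposure at 37 C in complete medium. LYMP2-001 lymphoblastoid cells, 2500/well; qHTS concentration-response data fitted with Hill equation for AC50.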

[10] = MultiTox-Fluor Cytotoxicity Assay - LYMP1-001 - Dead Cells (AID 946)
Summary of the method: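 Cytotoxicity as increased dead-cell protease fluorescence (bis-AAF-R110, 485/520 nm), read 60 min after MultiTox-Fluor reagent. Human lymphoblastoid line exposed 16 h; Hill-fitted AC50, with DMSO as 0% and 15 uM tetraoctylammonium bromide as 100%.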

[11] = MultiTox-Fluor Cytotoxicity Assay - LYMP1-001 - Live Cells (AID 947);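 also: 0% = DMSO only and full inhibition = tetraoctylammonium bromide control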
[12] = Cell Viability - LYMP1-002 - Assay at 16 hr (AID 948);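 also: 0% = DMSO alone and full effect = 92 µM tetraoctylammonium bromide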
Summary of the method: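 ATP luminescence (CellTiter-Glo) was measured after 16 hr compound exposure at 37 C of 2500 lymphoblastoid LYMP1-002 cells per well. Concentration-response curves were fitted with the Hill equation to give AC50.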

[13] = MultiTox-Fluor Cytotoxicity Assay - LYMP1-002 - Live Cells (AID 955); also: % is scaled to controls: 0 for no effect and ±100 for the full control effect
Summary of the method: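 Human lymphoblastoid LYMP1-002 cells, 2500/well in complete medium, rested 5 hr at 37 C, then exposed to compounds for 16 hr at 37 C. Live-cell protease cleavage of GF-AFC read by fluorescence (Ex/Em 405/510) after 60 min at room temperature; AC50 from Hill fits.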

[14] = MultiTox-Fluor Cytotoxicity Assay - LYMP1-002 - Dead Cells (AID 960); also: nearly all actives have a fitted effect of over 60% in size
Summary of the method: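 Human lymphoblastoid cells (LYMP1-002), 2500/well in complete medium, were exposed to compounds for 16 hr at 37 C. Dead-cell protease activity was read as bis-AAF-R110 fluorescence (Ex/Em 485/520), normalized to DMSO and 15 uM tetraoctylammonium bromide; AC50 from Hill fits.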

[15] = MultiTox-Fluor Cytotoxicity Assay - LYMP1-003 - Dead Cells (AID 961); also: nearly all actives have a fitted effect of over 70% in size
Summary of the method: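 Dead-cell protease release, detected as bis-AAF-R110 fluorescence at 485/520 nm, was measured in LYMP1-003 cells after 16 h compound treatment at 37 C. AC50 values came from Hill-modeled qHTS curves normalized to DMSO (0%) and 15 uM tetraoctylammonium bromide (100%).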

[16] = MultiTox-Fluor Cytotoxicity Assay - LYMP1-003 - Live Cells (AID 962);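 also: 0% = DMSO only and full loss = 92 µM tetraoctylammonium bromide; cytotoxic hits lower the live-cell protease signal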
Summary of the method: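 LYMP1-003 human lymphoblastoid cells (2500/well) in complete medium were preincubated 5 hr at 37 C, then exposed to compounds for 16 hr at 37 C. Live-cell protease cleavage of GF-AFC read by fluorescence (Ex/Em 405/510); AC50 from Hill fits.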

[17] = Cell Viability - LYMP1-003 - Assay at 24 hr (AID 963);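 also: plate controls were DMSO only for no effect and tetraoctylammonium bromide positive control for full effect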
Summary of the method: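 Human lymphoblastoid LYMP1-003 cells (2500/well) were rested 5 hr at 37 C, then exposed to compounds in complete medium for 24 hr at 37 C. Cellular ATP was quantified by CellTiter-Glo luminescence, and AC50 values came from Hill fits of concentration-response data.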

[18] = Cell Viability - LYMP1-003 - Assay at 40 hr (AID 964); also: % is scaled to controls: 0 for no effect and ±100 for the full control effect; nearly all actives have a fitted effect of over 60% in size
Summary of the method: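 Human lymphoblastoid LYMP1-003 cells, 2500/well in complete medium, rested 5 hr at 37 C, then exposed to compounds for 40 hr at 37 C. Viability read as intracellular ATP by CellTiter-Glo luminescence; AC50 from Hill fits of concentration-response data.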

[19] = Cell Viability - LYMP2-003 (AID 965);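 also: cells exposed to compounds for 24 h before reading; 0% = DMSO only and full effect = 92 µM tetraoctylammonium bromide; nearly all actives have a fitted effect of over 50% in size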
Summary of the method: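 CellTiter-Glo luminescence quantified ATP loss after 24 h compound treatment of LYMP2-003 lymphoblastoid cells at 37 C. Titration series were fitted with the standard Hill equation to give AC50.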

Cc1cc(C)cc([N+](=O)[O-])c1
inactive: caspase-3 activation [1] -0.822% | outcome [2] | caspase-3 activation [3] 0.227% | caspase-3 activation [4] 0.15% | outcome [5] | outcome [6] | Potency [7] | Potency [8] | Potency [9] | outcome [10] | outcome [11] | outcome [12] | outcome [13] | outcome [14] | Potency [15] | Potency [16] | Potency [17] | Potency [18] | Potency [19]

O=c1[nH][nH]c(=O)c2cc([N+](=O)[O-])ccc12
inactive: caspase-3 activation [1] -0.0154% | outcome [2] | caspase-3 activation [3] -0.659% | caspase-3 activation [4] 4.2% | outcome [5] | outcome [6] | Potency [7] | Potency [8] | Potency [9] | outcome [10] | outcome [11] | outcome [12] | outcome [13] | outcome [14] | Potency [15] | Potency [16] | Potency [17] | Potency [18] | Potency [19]

CC(=O)CC(C)C
inactive: caspase-3 activation [1] 0.196% | outcome [2] | caspase-3 activation [3] 1.31% | caspase-3 activation [4] -0.532% | outcome [5] | outcome [6] | Potency [7] | Potency [8] | Potency [9] | outcome [10] | outcome [11] | outcome [12] | outcome [13] | outcome [14] | Potency [15] | Potency [16] | Potency [17] | Potency [18] | Potency [19]

CCCCC(CC)CNCC(CC)CCCC (stereo unspecified)
inactive: caspase-3 activation [1] -1.31% | outcome [2] | caspase-3 activation [3] -0.122% | caspase-3 activation [4] 0.754% | outcome [5] | outcome [6] | Potency [7] | Potency [8] | Potency [9] | outcome [10] | outcome [11] | outcome [12] | outcome [13] | outcome [14] | Potency [15] | Potency [16] | Potency [17] | Potency [18] | Potency [19]

CC=O
inactive: caspase-3 activation [1] 1.5% | outcome [2] | caspase-3 activation [3] 1.97% | caspase-3 activation [4] 2.27% | outcome [5] | outcome [6] | Potency [7] | Potency [8] | Potency [9] | outcome [10] | outcome [11] | outcome [12] | outcome [13] | outcome [14] | Potency [15] | Potency [16] | Potency [17] | Potency [18] | Potency [19]

CSCCC=O
inactive: caspase-3 activation [1] 0.0965% | outcome [2] | caspase-3 activation [3] -0.467% | caspase-3 activation [4] -2.79% | outcome [5] | outcome [6] | Potency [7] | Potency [8] | Potency [9] | outcome [10] | outcome [11] | outcome [12] | outcome [13] | outcome [14] | Potency [15] | Potency [16] | Potency [17] | Potency [18] | Potency [19]

Cc1ccc(Cl)cc1
inactive: caspase-3 activation [1] 0.555% | outcome [2] | caspase-3 activation [3] 0.337% | caspase-3 activation [4] 0.748% | outcome [5] | outcome [6] | Potency [7] | Potency [8] | Potency [9] | outcome [10] | outcome [11] | outcome [12] | outcome [13] | outcome [14] | Potency [15] | Potency [16] | Potency [17] | Potency [18] | Potency [19]

NC(=O)NC(N)=O
inactive: caspase-3 activation [1] -0.43% | outcome [2] | caspase-3 activation [3] -0.188% | caspase-3 activation [4] 0.826% | outcome [5] | outcome [6] | Potency [7] | Potency [8] | Potency [9] | outcome [10] | outcome [11] | outcome [12] | outcome [13] | outcome [14] | Potency [15] | Potency [16] | Potency [17] | Potency [18] | Potency [19]

CC(C)Cc1nccs1
inactive: caspase-3 activation [1] 1.49% | outcome [2] | caspase-3 activation [3] 0.155% | caspase-3 activation [4] 2.01% | outcome [5] | outcome [6] | Potency [7] | Potency [8] | Potency [9] | outcome [10] | outcome [11] | outcome [12] | outcome [13] | outcome [14] | Potency [15] | Potency [16] | Potency [17] | Potency [18] | Potency [19]

Cc1ccccc1C#N
inactive: caspase-3 activation [1] 0.378% | outcome [2] | caspase-3 activation [3] 1.11% | caspase-3 activation [4] -1.44% | outcome [5] | outcome [6] | Potency [7] | Potency [8] | Potency [9] | outcome [10] | outcome [11] | outcome [12] | outcome [13] | outcome [14] | Potency [15] | Potency [16] | Potency [17] | Potency [18] | Potency [19]

O=[N+]([O-])c1ccc(NCCO)c(OCCO)c1
inactive: caspase-3 activation [1] 0.383% | outcome [2] | caspase-3 activation [3] 0.77% | caspase-3 activation [4] 0.203% | outcome [5] | outcome [6] | Potency [7] | Potency [8] | Potency [9] | outcome [10] | outcome [11] | outcome [12] | outcome [13] | outcome [14] | Potency [15] | Potency [16] | Potency [17] | Potency [18] | Potency [19]

O=C(Cl)c1ccccc1[N+](=O)[O-]
inactive: caspase-3 activation [1] -1.02% | outcome [2] | caspase-3 activation [3] 1.33% | caspase-3 activation [4] 1.55% | outcome [5] | outcome [6] | Potency [7] | Potency [8] | Potency [9] | outcome [10] | outcome [11] | outcome [12] | outcome [13] | outcome [14] | Potency [15] | Potency [16] | Potency [17] | Potency [18] | Potency [19]

CCNc1ccccc1
inactive: caspase-3 activation [1] -0.0326% | outcome [2] | caspase-3 activation [3] -0.349% | caspase-3 activation [4] -0.687% | outcome [5] | outcome [6] | Potency [7] | Potency [8] | Potency [9] | outcome [10] | outcome [11] | outcome [12] | outcome [13] | outcome [14] | Potency [15] | Potency [16] | Potency [17] | Potency [18] | Potency [19]

O=[N+]([O-])c1ccccc1CCO
inactive: caspase-3 activation [1] -1.29% | outcome [2] | caspase-3 activation [3] 1.12% | caspase-3 activation [4] -0.925% | outcome [5] | outcome [6] | Potency [7] | Potency [8] | Potency [9] | outcome [10] | outcome [11] | outcome [12] | outcome [13] | outcome [14] | Potency [15] | Potency [16] | Potency [17] | Potency [18] | Potency [19]
